Results on 4 molecules are retold here after PubChem BioAssay AID493167 (Broad Institute, 2011).

The source made the active and inactive calls.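 How the source made its calls: active means signal falls and fitted half-maximal concentration is at most ten times the sample's top valid dose; inconclusive means flat fit with 30 to 70% inhibition, or poor fit; inactive means change in the rising direction, plus the rest.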

The subject of this experiment is LuxS (S-ribosylhomocysteine lyase), bacterial. In words: LuxS enzyme inhibitors, dose response, biochemical, dry powder, set 3, absorbance (AID 493167). To be noted: purified Co-LuxS, SRH turnover, DTNB absorbance 412 nm; series mostly up to 35 µM.
Consider `Cc1noc(C)c1S(=O)(=O)Nc1ccc2c(c1)C(=O)N([C@@H](C)CO)C[C@@H](C)[C@@H](CN(C)Cc1ccc(Oc3ccccc3)cc1)O2`, for which the molecule was classed as inactive. As to `O=S(=O)(Nc1cccnc1)c1ccc(Oc2ccccc2)cc1`, the call was inactive. For the molecule `C[C@@H]1CN([C@H](C)CO)C(=O)c2ccccc2-c2ccccc2CO[C@@H]1CN(C)Cc1ccc(Oc2ccccc2)cc1`, the molecule was called inactive.

Turning to `O=S(=O)(Nc1ccccn1)c1ccccc1`, the molecule was classed as inactive.
